Rows were chosen to be rich in hits. Some 2.5% of all compounds tested hit in one or more screens of this group.
CRFBP-R2 block: blocks CRF-induced signaling of the CRF-BP/CRF-R2 complex. inhibition, % at 11.8 µM. HEK293 CRF-R2/CRF-BP, CRF-induced calcium fluorescence. actives 0.59% (n = 350,000);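 active = inhibition of the ligand-induced calcium signal above about 50% at the single tested concentration, limit read from the data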
SKN-1 inh: blocks SKN-1 activity in C. elegans; C. elegans VP596 Pgst-4::GFP/RFP ratio, acrylamide-induced, 24 h; inhibition, % at 21.8 µM; actives 0.49% (n = 360,000);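 active = interference check ratio from 0.5 to 1.5 plus GFP to RFP signal ratio inhibition reaching or exceeding a fixed threshold, cut at about 30% in these data, passing the limit was not always enough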
Cardio protect: modulators protecting cardiomyocytes from myocardial damage; protection from H2O2 cell death, % at 20 µM; H9c2 cardiomyocytes, H2O2 injury protection, ATPLite, 2 h; actives 0.63% (n = 360,000); AID 588492;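 active = compounds giving at least 50% protection of heart cells from peroxide-induced death in the single-dose screen, raw or plate-pattern-corrected value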;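 note: 0% = DMSO wells with peroxide and 100% = DMSO wells without peroxide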
CRFBP-R2 agonist: CRF-BP/CRF-R2 complex agonism. HEK293 CRF-R2/CRF-BP, calcium dye fluorescence (FLIPR); percent of saturating CRF peptide response. activation, % at 13.2 µM. actives 0.46% (n = 350,000);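 active = activation of at least 50%, plus an integration ratio under a set limit after plate pattern correction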;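 note: plate controls were neutral control wells without compound for no effect and CRF at EC100 for full effect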
hiPSC survival: enhancers of human iPSC single-cell survival | AID 602274 | hiPSC single-cell survival, ATPlite luminescence; 100% = ROCK inhibitor wells, 0% = DMSO | survival enhancement, % at 20 µM | actives 0.044% (n = 360,000); in the data active = survival enhancement above about 18%;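 note: cells exposed to compounds for 16 hours before the ATP read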
TAG inh: triacylglycerol accumulation inhibition | H9c2 cells, Nile Red lipid (TAG) fluorescence; cells loaded with 200 µM oleic acid | actives 0.66% (n = 230,000) | inhibition, % at 12.5 µM | AID 651582;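 active = pattern-corrected inhibition of lipid staining of at least 50% with the nuclear-stain viability signal not falling by more than 50%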;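 note: 0% = DMSO wells and 100% = triacsin C control wells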
An asterisk follows results filed as active; . = no result shown.

SMILES	CRFBP-R2 block	SKN-1 inh	Cardio protect	CRFBP-R2 agonist	hiPSC survival	TAG inh
COc1cccc(Cn2nc(C(=O)O)c3ccccc3c2=O)c1	-3	11	64*	-1	0	-1
COCCN1C(=O)c2ccccc2C1c1nnnn1Cc1ccccc1 (stereo unspecified)	.	5	.	.	0	.
COc1ccc(/C=C/C(=O)NCCSCc2ccco2)cc1OC	66*	3	-2	0	0	2
CC1=CSC2=NC(=O)/C(=C\c3cccn3-c3ccccc3)C(=N)N12	-7	5	-1	0	4	.
CCn1c2ccccc2c2cc(NC(=O)CSc3nnc(-c4cccc(OC)c4)n3N)ccc21	4	20	26	0	-1	.
COC(=O)c1ccc2c(c1)C(=O)/C(=C/c1ccc(C)cc1)O2	-21	5	-3	4	-1	.
COc1cc(CNC2CCCCCCC2)cc(Br)c1OCC#N	-29	12	-2	1	-3	.
CCOC(=O)c1[nH]c2ccc(F)cc2c1NC(=O)Nc1ccccc1OC	-10	-10	1	2	0	8
Clc1ccc(N2CCN(/N=C/c3ccncc3)CC2)cc1	24	62*	-14	-1	0	-10
Cc1cc(NC(=O)CN2CCN(S(=O)(=O)c3ccc4ccccc4c3)CC2)no1	50*	-10	2	3	-3	3
CC(=O)c1ccc(C(=O)Nc2nnc(-c3ccc(Cl)cc3)o2)cc1	3	4	66*	3	2	-7
COCCCn1cc(CN(C)C2CN(Cc3cn(CCCOC)nn3)S(=O)(=O)C2)nn1 (stereo unspecified)	.	7	.	.	1	.
O=C1c2ccccc2NC(c2ccccc2O)N1O (stereo unspecified)	-17	-3	52*	2	0	.
O=C(CNC(=O)c1nc[nH]c1C(=O)N1CCNCC1)OCc1ccccc1	-14	10	14	0	3	2
CCOC(=O)C1=C(COC(=O)c2ccc(Cl)cc2[N+](=O)[O-])NC(=O)NC1C (stereo unspecified)	-8	34*	2	-1	0	9
CCCCC(=O)Nc1ccc(NC(=O)c2ccc([N+](=O)[O-])cc2)cc1OC	10	3	-4	-1	-1	-5
C[C@]12c3[nH]c4ccccc4c3CCN1C(=O)C(CC(=O)NCC13CC4CC(CC(C4)C1)C3)C[C@@H]2C(=O)N1CCOCC1 (stereo partly specified)	-48	-8	-1	55*	0	13
O=C(Nc1cccc(N=Cc2cc(Cl)cc(Br)c2O)c1)c1ccco1	-2	-1	50*	12	-1	.
CC(/C=N/Nc1nc(C)cc(C)n1)=C\c1ccc(C(C)C)cc1	61*	4	1	-2	0	.
CC(NC(=O)OCc1ccccc1)C(=O)NCC(=O)NC(Cc1ccc(OC(C)(C)C)cc1)C(=O)OC(C)(C)C (stereo unspecified)	-9	-3	-4	-1	1	.
CCCNC(=O)c1cc(C2CCCCN2S(=O)(=O)c2ccccc2)on1 (stereo unspecified)	.	-1	0	.	2	7
CC(C)(C)c1ccc(C(=O)N2CCC(=O)N(C(CO)Cc3ccccc3)CC2)cc1 (stereo unspecified)	-7	2	3	51*	1	-1
CCn1cc(C=C2C(=O)c3ccccc3C2=O)c2ccccc21	-246	-3	6	196*	3	.
C=CC[C@@H](CC(=O)NCCO)C(=O)N[C@@H](COC(=O)[C@@H](CC=C)CC(=O)OC(C)(C)C)Cc1c[nH]c2ccccc12	3	-1	31	0	-2	19
CC1(C(=O)Nc2ccc3c(c2)OCCO3)CN(S(C)(=O)=O)CC(=O)N1CCc1c[nH]c2ccccc12 (stereo unspecified)	.	3	.	.	.	.
SMILES	CRFBP-R2 block	SKN-1 inh	Cardio protect	CRFBP-R2 agonist	hiPSC survival	TAG inh
COc1ccc(C2Nc3ccccc3C(=O)N2Cc2ccco2)cc1COc1ccc(F)cc1 (stereo unspecified)	23	43*	0	0	-2	-5
CC1(NC(=O)CCc2nc3ccccc3c(=O)[nH]2)CCS(=O)(=O)C1 (stereo unspecified)	-3	-5	51*	0	1	-15
O=C1c2ccccc2C(=O)N1Cc1ccco1	0	-14	2	1	1	3
Cc1ccccc1C(=O)NN1C(=O)CSC1=S	7	-1	0	0	0	.
Cc1cccc(-c2nc(CS(=O)CC(=O)N3CC(C)CC(C)C3)c(C)o2)c1 (stereo unspecified)	55*	5	-3	-1	1	.
CCCCN(C(=O)c1ccc2c(c1)S(=O)(=O)N=C1CCCCCN12)c1c(N)n(CCCC)c(=O)[nH]c1=O	96*	-1	2	-1	0	-6
O=C1CCc2nc3ccccc3c(=O)n2N1	80*	13	3	-1	-2	0
Cc1cc(C)c2c(ccc3ccccc32)n1	-10	11	11	-4	1	-16
Cc1cc(C)n(CCC(=O)N=Nc2c(O)[nH]c3ccc(Br)cc23)n1	93*	-6	5	1	0	18
Cc1ccccc1-n1c(CSC(=N)N)nc2ccccc2c1=O	52*	16	-3	0	13	3
O=S1(=O)CC(c2ccccc2)=NN=C(c2ccccc2)C1	6	36*	-9	-3	-3	18
CCOC(=O)Cc1c(-c2cccc(Br)c2)nc2c3ccccc3ccn12	.	9	.	.	0	.
CCCCCn1nc(-c2ccccc2)c2nc3ccccc3nc21	-256	-61	-13	176*	1	-23
CCNC(=S)NNC(=O)c1cccn(Cc2ccc(Cl)cc2Cl)c1=O	-87	13	-1	61*	4	.
COc1cc(C(=O)Nc2ccc(C)cn2)ccc1OCC(=O)N1CCOCC1	5	0	0	0	0	10
Cc1[nH][nH]c(=O)c1N=Nc1ccccc1Cl	0	7	-15	-4	-1	-1
COC(=O)CCCC1=CC2=C(c3ccccc3)C(=O)C(C)(OC(=O)C3CCCC3)C(=O)C2=CN1CCc1ccccn1 (stereo unspecified)	57*	12	8	2	-4	-1
Cn1c(=O)c(-c2ccccc2)nn2c3ccccc3nc12	-2	-2	-2	0	-3	16
COc1cc(C(=O)N/N=C/c2sc(N3CCOCC3)nc2-c2ccccc2)cc(OC)c1OC	-12	0	66*	1	1	5
CCN(CC)c1nc(C#N)nc(N(CC)CC)n1	24	19	-4	-1	1	-25
